Screening results from PubChem BioAssay.
Shown are actives, neighbours in structure and some others; about 21% of the full set was active somewhere.
Pf growth 96h = P. falciparum growth inhibition at 96 hours | P. falciparum luciferase reporter growth, 96 h | Potency, µM (series often up to 28.7 µM), most hits filed as inhibitors | actives 6.9% (n = 320,000)
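Two parasite generations (96 h, 37 C, 5% CO2) of compound exposure in infected erythrocytes (0.05% parasitemia, 2% hematocrit). Luciferase-reporter P. falciparum; decreased luminescence indicates inhibited growth, aimed at apicoplast-acting delayed death.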
NS1 inh = blocks influenza NS1 protein function; Potency, µM (series often up to 46.1 µM); actives 0.4% (n = 270,000); AID 2326; calls by dose curve; note: actives are rising curves; nearly all actives have a fitted effect of over 50% in size
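In this qHTS, NS1 from influenza A is expressed in budding yeast, where it slows growth. Cells are switched from glucose to 2% galactose medium (pH 6.0, -URA), treated with compound, and growth recovery is read at OD600.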
CHX counter = counter-screen for Shiga toxin inhibitors: cycloheximide protein synthesis inhibition; cell reporter, cycloheximide protein synthesis inhibition counterscreen; max response, %; actives 12% (n = 300,000); in the data active = max response mostly above about 13%, no sharp cut-off; inactive = mostly below about 14%; note: read at 38.3 µM for the half of the compounds with a filed dose
Shiga inhibitor = blocks Shiga toxin action in Vero cells. Vero cells, Shiga toxin protein synthesis inhibition reporter. inhibition, % at 38.7 µM. actives 9.2% (n = 290,000). AID 2315; in the data active = inhibition mostly above about 28%, no sharp cut-off; inactive = mostly below about 43%
Pf growth 48h = P. falciparum growth inhibition at 48 hours (one generation); actives 5.9% (n = 310,000); Potency, µM (top dose mostly 28.7 µM), hits mostly inhibitors; P. falciparum luciferase growth in erythrocytes, 48 h
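Luciferase-expressing P. falciparum in infected erythrocytes (2% hematocrit, 0.1% parasitemia final) in RPMI 1640/0.5% Albumax were exposed to compound for 48 hours at 37 C, 5% CO2; growth read as luminescence.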
Hits are given with their value; i = inactive; ? = inconclusive; nt = no result given; + = active, no number; [ ] = another dose, or the depositor's remark. Unless noted, calls come from the whole dose curve; as a rule, active = well fitted inhibition curve with a large enough effect; inconclusive = small, poorly fitted or top-dose-only effect, or another doubt; inactive = no such curve, though single readings can be large or run the other way.

SMILES | Pf growth 96h | NS1 inh | CHX counter | Shiga inhibitor | Pf growth 48h
Cc1ccc(N(C)C(=O)Oc2ccc(C(=O)c3ccc(Cl)cc3)cc2)cc1 | 4.7µM | i | i | i | i
CCOC(=O)N1CCN(C(=O)c2ccc3c(c2)sc2nc(-c4ccc(OC)cc4)cn23)CC1 | i | i | 25.1 | i | ?
CO/N=C/C(c1ncc(C(F)(F)F)cc1Cl)S(=O)(=O)c1ccccc1 (centres undefined) | 9.28µM | i | i | i | 10.4µM
CCN(CC)CCN(C(=O)c1ccc2ccccc2c1)c1nc2ccc(F)cc2s1 | i | i | i | 51 | i
COc1cc(OC)cc(-c2nc3ccccc3c(=O)o2)c1 | i | i | i | i | i
O=C(NC1CCCc2ccccc21)C1CCC(CNS(=O)(=O)c2cccc3nsnc23)CC1 (centres undefined) | 3.7µM | i | i | i | nt
COc1ccccc1/C=C/C(=O)N1CCC(c2ccccc2)C1 (centres undefined) | i | i | 52 | 71 | i
CCOC(=O)CN1C(=O)S/C(=C/c2ccco2)C1=O | i | i | 15 | i | i
CCn1c(SCC(=O)NC2CCCC2)nnc1C(C)C | i | i | i | i | i
COC(=O)C1=C(c2cccc(OCc3ccccc3)c2)C[C@@H]2CC[C@H]1N2C(=O)NCc1ccccc1C(F)(F)F | ? | nt | nt | nt | 4.1µM
O=C1CC(NS(=O)(=O)c2cccs2)CN1c1ccc(Cl)cc1 (centres undefined) | i | nt | nt | nt | ?
NNc1nc2c(-c3ccc(F)cc3)nnn2c2ccccc12 | i | nt | 51 | 130 | i
N#Cc1cn(Cc2cccc(Cl)c2)c2ccccc12 | i | i | i | i | 9.3µM
Cc1cccc(Oc2ccc(C(=O)NC3CCSC3=O)cn2)c1C (centres undefined) | i | i | i | i | i
COc1cccc(C(=O)NC2CCNCC2)c1 | ? | i | i | i | i
COc1ccc(C(=O)O/N=C(\N)c2ccccc2)cc1OC | i | i | 43.7 | 91.2 | i
N#CCC(=O)N/N=C\c1ccccc1OC/C=C/c1ccccc1 | i | i | 50 | 77 | i
CC(C)(C)C(=O)Nc1scc(-c2ccc(-c3ccccc3)cc2)c1C(=O)O | i | i | i | i | ?
O=C(O)c1cccc(Nc2ccnc(Nc3cccc(C(=O)O)c3)n2)c1 | i | i | 29 | 79 | nt
COc1ccc(/C=N/N2C(=N)SCC2=O)cc1 | i | i | 14.3 | i | i
Cc1ccc(-c2nc3ccccc3c(=O)o2)cc1 | i | i | 23 | nt | i
CS(=O)(=O)c1ccc2nc(NC(=O)Nc3ccc(Cl)c(Cl)c3)sc2c1 | i | ? | i | i | i
O=C(Nc1nccs1)c1cc2sccc2n1Cc1ccc(F)cc1 | i[5.75 µM] | i | 17.7 | i | 13.1µM
COc1cccc(N(C(=O)c2nc3nccc(C)n3n2)c2nc3ccccc3s2)c1 | i | i | 27.2 | i | i
COC(=O)C1=C(c2ccc(-c3ccccc3)c(F)c2)C[C@@H]2CC[C@H]1N2C(=O)NCCc1ccccc1 | ? | nt | nt | nt | 6.57µM
SMILES | Pf growth 96h | NS1 inh | CHX counter | Shiga inhibitor | Pf growth 48h
O=C(O)c1ccc(N/N=C2/CCSc3ccc(F)cc32)cc1 | i | i | 38 | i | i
COc1ccc(NC2=NCCC2)cc1 | i | ? | i | i | ?
COc1ccc(CN2C(=O)c3cccc4cccc(c34)C2=O)cc1 | i | i | i | i | ?
Cc1cc(C)cc(N(C(=O)c2cccs2)C2C=CS(=O)(=O)C2)c1 (centres undefined) | ? | nt | i | i | i
COc1ccccc1OCCCn1cc(C#N)c2ccccc21 | nt | i | 27 | 34 | i
NC(=O)CCc1nc2cc(C(F)(F)F)ccc2n(Cc2ccccc2)c1=O | i | i | i | i | i
Cc1ccc(C)c(OC(C)C(=O)Nc2nccs2)c1 (centres undefined) | i | i | i | i | i
CN(C)CCN(C(=O)c1ccc(N2C(=O)CCC2=O)cc1)c1nc2cc3c(cc2s1)OCO3 | i | nt | i | i | i
N#C/C(=C/Nc1ccccc1)c1ccsc1 | i | i | 27 | 42 | i
Cc1ccc(/C=N/NC(=O)c2csc3c2CCCC3)cc1 | i | i | 27 | 101 | i
CNC(=O)[C@]1(C(F)(F)F)C[C@H](CCC2CCCCC2)CCCO1 | nt | nt | i | i | nt
O=C1CCCC/C1=N\Nc1ccc(C2CCCCC2)cc1 | i | i | 39 | 64 | i
Cc1ccc(NC(=O)C2CCCN2C(=O)NCc2ccccc2)cc1 (centres undefined) | i | i | i | i | i
CCOc1cc(/C=N/NC(=O)c2ccc(CN3CCOCC3)cc2)ccc1OC | i | i | i | i | i
O=C(O)C(Cc1ccccc1)N1C(=O)/C(=C/c2cccs2)SC1=S (centres undefined) | 10µM | i | i | i | i
